Reference: PubChem BioAssay AID588697 (Southern Research Specialized Biocontainment Screening …, 2011)
Records with an inconclusive call do not appear. A number with no mark means an inactive call.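 The calls were made as follows: active = inhibition of at least 30% at any tested concentration; inactive = the rest, inconclusive results apart.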

test system: M18 aspartyl aminopeptidase (Plasmodium falciparum 3D7); experiment: P. falciparum M18 aspartyl aminopeptidase inhibition – biochemical, QFRET fluorogenic substrate, counter-screen for PfM17LAP inhibitor project, dose response (AID 588697); details: recombinant PfM18AAP, H-Glu-NHMec fluorogenic substrate; series mostly up to 100 µM; inhibition: at the top concentration

Row | Compound | inhibition
1 | COC(=O)c1ccccc1NC(=O)c1ccc2c(Cl)c3c(nc2c1)CCC3 | -4.78%
2 | COC(=O)c1cc(OC)c(OC)cc1NC(=O)c1sc2nc(C)ccc2c1N | -12.5%
3 | CC1=C(C)CC(C(=O)Nc2ccc(Oc3ccc(Cl)cc3)cc2)C(C(=O)O)C1 (stereo not drawn) | -23.5%
4 | COc1cc(NC(=O)c2ccc(-c3ccccc3)cc2)c(C(=O)O)cc1OC | -23.2%
5 | CC(C)C[C@H](N)C(=O)NO | 22.5%
6 | N[C@@H](Cc1c[nH]c2ccccc12)C(=O)NO | 6.05%
7 | CCC(C)(C)C1CCc2c(sc(NC(=O)C3CC(C)=C(C)CC3C(=O)O)c2C(=O)OC)C1 (stereo not drawn) | -14.6%
8 | Cc1ccc(NC(=O)CSc2nc(O)cc(=O)n2Cc2ccccc2)cc1 | -15.7%
9 | CC1=C(C)CC(C(=O)Nc2nc(-c3cc(C)ccc3C)c(C)s2)C(C(=O)O)C1 (stereo not drawn) | -16.1%
10 | Cc1cc(SCC(=O)Nc2ccccc2C(=O)O)nc2ccccc12 | -29.6%
11 | COC(=O)c1c(NC(=O)C2CCCCC2C(=O)O)sc2c1CCC(c1ccccc1)C2 (stereo not drawn) | -13.8%
12 | Cc1cc(=O)[nH]c(SCC(=O)Nc2ccccc2)n1 | -14.2%
13 | NC(N)=NCCC[C@H](N)C(=O)NO | 8.92%
14 | COc1ccc(-c2nnc(NC(=O)C3CC(C)=C(C)CC3C(=O)O)s2)cc1 (stereo not drawn) | -14%
15 | O=C(Nc1ccc(Cl)cc1)Nc1ccccc1C(=O)O | -18%
16 | O=C(CSc1nc(O)cc(=O)[nH]1)Nc1ccccc1 | -7.82%
17 | COC(=O)c1c(NC(=O)C2CC=CCC2C(=O)O)sc(C)c1-c1ccc(C)cc1 (stereo not drawn) | -8.84%
18 | COC(=O)c1ccccc1NC(=O)c1cc2cc3ccc(C)cc3nc2s1 | -12.3%
19 | O=C(CSc1nccc(=O)[nH]1)Nc1ccc(N2CCOCC2)cc1 | 11.4%
20 | O=C(O)c1ccccc1C(=O)Nc1nc2c(s1)CCCC2 | 0.82%
21 | O=C(Cc1cccc2ccccc12)NO | 6.64%
22 | O=C(CSc1ccccc1)Nc1cccc2c1C(=O)NC2=O | -15.7%
23 | O=C1OCCC1Sc1nnc(NC2CCCCC2)s1 (stereo not drawn) | -5.58%
24 | CCn1c2ccccc2c2cc(NC(=O)CSc3nc(C)cc(=O)[nH]3)ccc21 | 19.1%
25 | COC(=O)c1c(NC(=O)c2ccccc2C(=O)O)sc2c1CCCC2 | 4.3%
26 | O=C(CSc1nccc(=O)[nH]1)Nc1ccc(Oc2ccccc2)cc1 | -16.2%
27 | CC1CCc2sc(C(=O)Nc3cccc4c3C(=O)NC4)cc2C1 (stereo not drawn) | -6.86%
28 | COc1cc(NC(=O)CSc2ccccc2)c(C(=O)O)cc1OC | -7.09%
